Source: the supplement of paper PMC10849652
About 8,800 targets were measured; listed, in parts, are those with a hit and a random draw of the rest. About 0.5% of all pairs of compound and target were hits. Values without a mark were called inactive.

compound: CC1=C(SC2=C1C(=N[C@H](C3=NN=C(N32)C)CC(=O)N)C4=CC=C(C=C4)Cl)C; experiment: log2 fold change, soluble protein after heating vs DMSO (PISA); higher = thermal stabilisation; K562 lysate, 10 uM; active = over 0.2 and 3.5 SD of the protein, either way, in both replicates (recomputed)
Summary of the method: (§1)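 Soluble protein was defined as the supernatant remaining after 21,000xg for 90 min, following pooling of heated aliquots and adjustment to 0.5% NP-40 at 4°C. Before that, crude K562 extract at 1 mg/mL protein in PBS pH 7.4 with 1 mM MgCl2 was treated with 10 μM compound for 30 min and heated for 3 min across 48°C-58°C. Quantification used TMTpro 16plex LC-MS/MS with channel sums equalised, and values are log-two fold changes in thermal stability relative to solvent controls from duplicates.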

Chain of UniProt O00767 (O00767 whole entry, looked up): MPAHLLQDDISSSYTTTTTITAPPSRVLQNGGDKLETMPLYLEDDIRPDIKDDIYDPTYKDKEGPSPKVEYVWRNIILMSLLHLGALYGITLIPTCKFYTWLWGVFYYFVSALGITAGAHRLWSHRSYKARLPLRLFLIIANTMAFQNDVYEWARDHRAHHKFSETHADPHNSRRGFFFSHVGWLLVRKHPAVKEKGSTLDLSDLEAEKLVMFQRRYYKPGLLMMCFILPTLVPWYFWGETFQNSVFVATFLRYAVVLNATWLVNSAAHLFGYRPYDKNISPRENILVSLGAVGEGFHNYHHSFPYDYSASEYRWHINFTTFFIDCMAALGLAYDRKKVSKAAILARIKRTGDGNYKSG
Chain of UniProt Q96K19 (Q96K19 whole entry, looked up): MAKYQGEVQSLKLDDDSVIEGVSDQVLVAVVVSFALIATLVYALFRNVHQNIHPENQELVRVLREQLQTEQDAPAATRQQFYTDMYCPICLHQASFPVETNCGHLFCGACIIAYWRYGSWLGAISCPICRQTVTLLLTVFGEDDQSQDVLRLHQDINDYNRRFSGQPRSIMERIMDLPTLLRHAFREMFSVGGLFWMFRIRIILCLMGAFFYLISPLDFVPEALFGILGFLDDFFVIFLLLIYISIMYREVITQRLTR
Chain of UniProt P35250 (P35250 whole entry, looked up): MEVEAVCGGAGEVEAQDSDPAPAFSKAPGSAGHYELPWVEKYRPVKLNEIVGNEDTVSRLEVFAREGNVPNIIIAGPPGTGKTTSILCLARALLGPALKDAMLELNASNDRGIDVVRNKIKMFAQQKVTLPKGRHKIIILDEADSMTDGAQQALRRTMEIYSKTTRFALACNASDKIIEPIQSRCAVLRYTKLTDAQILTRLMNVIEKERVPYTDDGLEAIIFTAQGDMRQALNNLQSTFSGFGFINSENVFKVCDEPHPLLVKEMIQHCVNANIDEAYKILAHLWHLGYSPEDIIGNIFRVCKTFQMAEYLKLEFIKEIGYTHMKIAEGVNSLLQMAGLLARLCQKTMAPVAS
Chain of UniProt Q9P0P0 (Q9P0P0 whole entry, looked up): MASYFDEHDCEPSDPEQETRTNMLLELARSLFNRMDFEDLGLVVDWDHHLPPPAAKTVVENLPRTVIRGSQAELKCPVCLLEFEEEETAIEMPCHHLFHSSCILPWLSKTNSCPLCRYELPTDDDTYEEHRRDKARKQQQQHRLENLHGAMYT
Chain of UniProt O94762 (O94762 whole entry, looked up): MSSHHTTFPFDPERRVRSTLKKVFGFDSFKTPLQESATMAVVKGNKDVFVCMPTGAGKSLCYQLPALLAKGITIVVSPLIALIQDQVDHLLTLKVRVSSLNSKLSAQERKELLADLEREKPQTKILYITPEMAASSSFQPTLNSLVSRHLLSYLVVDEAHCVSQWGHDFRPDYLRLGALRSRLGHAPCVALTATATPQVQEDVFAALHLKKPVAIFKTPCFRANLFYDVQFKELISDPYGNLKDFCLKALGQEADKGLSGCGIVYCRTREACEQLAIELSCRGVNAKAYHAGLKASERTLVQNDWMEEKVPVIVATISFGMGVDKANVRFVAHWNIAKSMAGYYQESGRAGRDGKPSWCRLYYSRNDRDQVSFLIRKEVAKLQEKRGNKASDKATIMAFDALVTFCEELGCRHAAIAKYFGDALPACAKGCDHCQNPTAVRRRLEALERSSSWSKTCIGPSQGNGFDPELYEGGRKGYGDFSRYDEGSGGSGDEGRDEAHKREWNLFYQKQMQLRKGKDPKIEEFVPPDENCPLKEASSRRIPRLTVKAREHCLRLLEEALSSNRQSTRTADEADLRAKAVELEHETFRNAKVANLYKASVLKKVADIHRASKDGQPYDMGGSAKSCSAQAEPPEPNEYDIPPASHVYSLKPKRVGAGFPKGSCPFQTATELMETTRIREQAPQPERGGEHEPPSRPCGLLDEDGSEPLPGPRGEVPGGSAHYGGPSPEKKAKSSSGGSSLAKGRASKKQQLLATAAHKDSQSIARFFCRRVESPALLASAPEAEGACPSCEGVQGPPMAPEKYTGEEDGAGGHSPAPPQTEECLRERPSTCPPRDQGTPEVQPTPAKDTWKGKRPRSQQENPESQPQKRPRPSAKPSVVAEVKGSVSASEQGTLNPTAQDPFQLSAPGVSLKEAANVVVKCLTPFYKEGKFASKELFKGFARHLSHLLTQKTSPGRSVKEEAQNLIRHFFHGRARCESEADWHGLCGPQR
Chain of UniProt Q8IZV5 (Q8IZV5 whole entry, looked up): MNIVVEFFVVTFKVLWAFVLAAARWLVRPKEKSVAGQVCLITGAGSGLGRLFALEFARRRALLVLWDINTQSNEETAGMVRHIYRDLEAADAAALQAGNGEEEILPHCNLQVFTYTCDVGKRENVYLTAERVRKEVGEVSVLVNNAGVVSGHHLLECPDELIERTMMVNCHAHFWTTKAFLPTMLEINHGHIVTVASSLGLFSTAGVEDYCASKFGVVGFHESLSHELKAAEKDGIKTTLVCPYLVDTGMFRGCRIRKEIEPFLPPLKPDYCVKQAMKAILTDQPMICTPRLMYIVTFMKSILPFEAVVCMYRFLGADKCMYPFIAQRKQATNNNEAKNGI
Chain of UniProt Q6UVJ0 (Q6UVJ0 whole entry, looked up): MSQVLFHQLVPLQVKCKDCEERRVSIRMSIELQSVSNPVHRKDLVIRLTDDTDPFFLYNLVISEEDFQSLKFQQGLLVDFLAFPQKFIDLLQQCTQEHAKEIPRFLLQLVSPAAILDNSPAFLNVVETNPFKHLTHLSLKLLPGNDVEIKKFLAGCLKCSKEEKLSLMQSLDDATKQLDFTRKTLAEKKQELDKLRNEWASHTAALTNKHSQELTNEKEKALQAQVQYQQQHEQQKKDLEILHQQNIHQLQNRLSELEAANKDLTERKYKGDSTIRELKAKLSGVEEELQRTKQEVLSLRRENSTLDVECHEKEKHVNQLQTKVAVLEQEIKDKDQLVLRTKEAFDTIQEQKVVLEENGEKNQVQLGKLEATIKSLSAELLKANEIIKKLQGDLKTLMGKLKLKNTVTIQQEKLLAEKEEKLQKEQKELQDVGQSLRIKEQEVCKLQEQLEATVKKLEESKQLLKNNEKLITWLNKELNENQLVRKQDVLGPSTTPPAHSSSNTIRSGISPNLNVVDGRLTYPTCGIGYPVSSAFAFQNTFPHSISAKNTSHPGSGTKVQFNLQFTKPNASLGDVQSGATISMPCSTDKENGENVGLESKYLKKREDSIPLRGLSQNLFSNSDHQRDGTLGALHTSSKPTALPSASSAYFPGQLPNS
Chain of UniProt O14730 (O14730 whole entry, looked up): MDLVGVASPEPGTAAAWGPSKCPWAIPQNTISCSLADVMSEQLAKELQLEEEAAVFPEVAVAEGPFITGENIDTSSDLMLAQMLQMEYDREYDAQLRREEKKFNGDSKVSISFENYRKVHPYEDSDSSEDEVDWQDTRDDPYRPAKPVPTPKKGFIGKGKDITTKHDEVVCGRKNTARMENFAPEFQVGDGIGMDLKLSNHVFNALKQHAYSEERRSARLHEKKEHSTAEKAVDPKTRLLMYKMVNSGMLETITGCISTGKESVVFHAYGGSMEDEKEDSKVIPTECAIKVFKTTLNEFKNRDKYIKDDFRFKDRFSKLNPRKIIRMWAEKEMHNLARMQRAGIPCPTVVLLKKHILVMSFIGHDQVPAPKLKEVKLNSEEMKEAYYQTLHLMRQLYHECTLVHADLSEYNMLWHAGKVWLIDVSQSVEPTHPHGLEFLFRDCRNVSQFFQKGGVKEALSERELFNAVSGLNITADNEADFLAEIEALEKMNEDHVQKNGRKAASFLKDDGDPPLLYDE
Chain of UniProt P40938 (P40938 whole entry, looked up): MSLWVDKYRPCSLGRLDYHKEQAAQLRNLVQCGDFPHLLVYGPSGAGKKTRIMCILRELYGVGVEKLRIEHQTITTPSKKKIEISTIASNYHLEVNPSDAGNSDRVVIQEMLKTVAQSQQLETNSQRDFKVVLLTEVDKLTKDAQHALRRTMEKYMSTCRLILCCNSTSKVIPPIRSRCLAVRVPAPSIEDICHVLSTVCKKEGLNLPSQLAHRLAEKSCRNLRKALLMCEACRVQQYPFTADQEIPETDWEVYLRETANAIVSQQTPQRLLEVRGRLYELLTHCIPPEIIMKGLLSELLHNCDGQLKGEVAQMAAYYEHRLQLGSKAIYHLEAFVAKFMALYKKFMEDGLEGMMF
Chain of UniProt P54136 (P54136 whole entry, looked up): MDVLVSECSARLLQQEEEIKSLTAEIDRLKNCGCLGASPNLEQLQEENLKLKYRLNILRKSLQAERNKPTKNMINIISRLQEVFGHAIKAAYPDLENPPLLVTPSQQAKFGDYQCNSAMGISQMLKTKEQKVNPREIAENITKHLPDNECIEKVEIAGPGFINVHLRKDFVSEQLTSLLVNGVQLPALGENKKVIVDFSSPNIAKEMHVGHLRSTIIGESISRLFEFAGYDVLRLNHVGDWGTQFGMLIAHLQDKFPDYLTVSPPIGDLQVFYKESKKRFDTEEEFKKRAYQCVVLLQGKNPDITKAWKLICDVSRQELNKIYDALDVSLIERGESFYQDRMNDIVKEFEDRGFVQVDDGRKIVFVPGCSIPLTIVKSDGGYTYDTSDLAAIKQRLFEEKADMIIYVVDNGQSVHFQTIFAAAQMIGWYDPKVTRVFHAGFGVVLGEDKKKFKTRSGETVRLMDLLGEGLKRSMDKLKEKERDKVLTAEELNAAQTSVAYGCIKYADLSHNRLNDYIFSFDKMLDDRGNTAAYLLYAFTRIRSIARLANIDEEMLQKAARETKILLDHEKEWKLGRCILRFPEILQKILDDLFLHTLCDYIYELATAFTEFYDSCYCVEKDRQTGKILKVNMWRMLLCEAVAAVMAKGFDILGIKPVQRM
Chain of UniProt Q5TBB1 (Q5TBB1 whole entry, looked up): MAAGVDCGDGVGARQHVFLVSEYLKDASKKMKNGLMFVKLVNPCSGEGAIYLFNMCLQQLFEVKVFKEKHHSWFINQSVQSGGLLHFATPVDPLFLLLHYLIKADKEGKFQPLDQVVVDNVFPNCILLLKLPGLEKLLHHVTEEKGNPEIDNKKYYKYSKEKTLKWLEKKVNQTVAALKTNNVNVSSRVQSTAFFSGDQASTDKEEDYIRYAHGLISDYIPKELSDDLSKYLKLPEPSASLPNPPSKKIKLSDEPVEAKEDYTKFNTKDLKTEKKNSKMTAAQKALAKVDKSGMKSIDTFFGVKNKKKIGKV

Target | log2 fold change
RNASEH2B (UniProt Q5TBB1) | -0.008
RARS (UniProt P54136) | 0.038
RDH10 (UniProt Q8IZV5) | 0.018
RDX (UniProt P35241) | -0.036
RABGGTB (UniProt P53611) | -0.01
SCO2 (UniProt O43819) | 0.002
RAD51C (UniProt O43502) | 0.026
SASS6 (UniProt Q6UVJ0) | 0.028
RIOK3 (UniProt O14730) | 0.052
RPS26P11 (UniProt Q5JNZ5) | 0.031
SCCPDH (UniProt Q8NBX0) | -0.144
SERINC3 (UniProt Q13530) | -0.016
RAB5IF isoform 5 (UniProt Q9BUV8) | -0.096
RBBP7 isoform 2 (UniProt Q16576) | -0.009
SCD (UniProt O00767) | -0.007
RBSN (UniProt Q9H1K0) | 0.076

Target | log2 fold change
SCML2 (UniProt Q9UQR0) | 0.062
RAP1B (UniProt P61224) | -0.023
RFC2 (UniProt P35250) | 0.006
SEC24D isoform 2 (UniProt O94855) | 0.006
RASA2 (UniProt Q15283) | 0.045
RECQL5 (UniProt O94762) | 0.014
RBBP7 (UniProt Q16576) | 0.013
SEH1L isoform 1 (UniProt Q96EE3) | 0.031
RBMX (UniProt P38159) | -0.01
RNF170 (UniProt Q96K19) | -0.115
RFC3 (UniProt P40938) | 0.003
RPL37A (UniProt P61513) | 0
RAB21 (UniProt Q9UL25) | 0.036
RALGAPB (UniProt Q86X10) | 0.023
RLIM (UniProt Q9NVW2) | 0.135
RNF181 (UniProt Q9P0P0) | -0.145

compound: CC1=C2C(=CC=C1)N=C(N(C2=O)C3=CC=CC=C3C)CN4C=NC5=C(N=CN=C54)N; experiment: as above
Summary of the method: as §1

Target | log2 fold change
RNASEH2B (UniProt Q5TBB1) | -0.032
RARS (UniProt P54136) | 0.024
RDH10 (UniProt Q8IZV5) | 0.006
RDX (UniProt P35241) | 0.003
RABGGTB (UniProt P53611) | 0.005
SCO2 (UniProt O43819) | 0.037
RAD51C (UniProt O43502) | 0.078
SASS6 (UniProt Q6UVJ0) | 0
RIOK3 (UniProt O14730) | 0.053
RPS26P11 (UniProt Q5JNZ5) | 0.05
SCCPDH (UniProt Q8NBX0) | 0.038
SERINC3 (UniProt Q13530) | 0.028
RAB5IF isoform 5 (UniProt Q9BUV8) | 0.019
RBBP7 isoform 2 (UniProt Q16576) | -0.03
SCD (UniProt O00767) | 0.103
RBSN (UniProt Q9H1K0) | 0.087

Target | log2 fold change
SCML2 (UniProt Q9UQR0) | -0.055
RAP1B (UniProt P61224) | 0.032
RFC2 (UniProt P35250) | -0.008
SEC24D isoform 2 (UniProt O94855) | -0.016
RASA2 (UniProt Q15283) | 0.058
RECQL5 (UniProt O94762) | 0.011
RBBP7 (UniProt Q16576) | 0.009
SEH1L isoform 1 (UniProt Q96EE3) | -0.045
RBMX (UniProt P38159) | -0.004
RNF170 (UniProt Q96K19) | 0.149
RFC3 (UniProt P40938) | 0.026
RPL37A (UniProt P61513) | -0.031
RAB21 (UniProt Q9UL25) | 0.019
RALGAPB (UniProt Q86X10) | 0.085
RNF181 (UniProt Q9P0P0) | -0.031

compound: Cc1sc2c(c1C)C(c1ccc(Cl)cc1)=N[C@@H](CC(=O)OC(C)(C)C)c1nnc(C)n1-2; experiment: as above
Summary of the method: as §1

Target | log2 fold change
RNASEH2B (UniProt Q5TBB1) | 0.038
RARS (UniProt P54136) | 0.028
RDH10 (UniProt Q8IZV5) | -0.051
RDX (UniProt P35241) | 0.025
RABGGTB (UniProt P53611) | -0.048
SCO2 (UniProt O43819) | 0.011
RAD51C (UniProt O43502) | -0.029
SASS6 (UniProt Q6UVJ0) | 0.021
RIOK3 (UniProt O14730) | -0.007
RPS26P11 (UniProt Q5JNZ5) | -0.033
SCCPDH (UniProt Q8NBX0) | -0.004
SERINC3 (UniProt Q13530) | -0.056
RAB5IF isoform 5 (UniProt Q9BUV8) | -0.085
RBBP7 isoform 2 (UniProt Q16576) | -0.01
SCD (UniProt O00767) | -0.179
RBSN (UniProt Q9H1K0) | 0.117

Target | log2 fold change
SCML2 (UniProt Q9UQR0) | -0.032
RAP1B (UniProt P61224) | 0.055
RFC2 (UniProt P35250) | 0.043
SEC24D isoform 2 (UniProt O94855) | 0.033
RASA2 (UniProt Q15283) | 0.025
RECQL5 (UniProt O94762) | -0.174
RBBP7 (UniProt Q16576) | -0.042
SEH1L isoform 1 (UniProt Q96EE3) | -0.041
RBMX (UniProt P38159) | -0.015
RNF170 (UniProt Q96K19) | 0.285
RFC3 (UniProt P40938) | 0.055
RPL37A (UniProt P61513) | 0.191
RAB21 (UniProt Q9UL25) | 0.055
RALGAPB (UniProt Q86X10) | -0.026
RNF181 (UniProt Q9P0P0) | 0.022
